From PubChem BioAssay (EPA / NIEHS)
Calls of active or inactive are those of the source. How the source made its calls: active means hit-call score of the fitted dose curve at least 0.9, where 1 is the maximum; inactive means score below 0.9.

Tests used:
[1] = ATG_GLI_CIS: Attagene CIS-FACTORIAL HepG2 Assay for human Zinc Finger Protein GLI1 (AID 2282945); conditions: HepG2, Attagene cis-factorial reporter mRNA, GLI element; actives raise or lower the signal
Summary of the method: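 Bidirectional curve fits relative to DMSO, using reporter mRNA levels from RT-PCR plus capillary electrophoresis. Cells were HepG2 transiently carrying cis-regulated reporter constructs, harvested 24 h after dosing.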

[2] = molecular target: Bile acid receptor (Homo sapiens) (UniProt Q96RI1); assay: ATG_IR1_CIS: Attagene CIS-FACTORIAL HepG2 Assay for human Nuclear Receptor Subfamily 1 Group H Member 4 (NR1H4), IR1 submotif (AID 2282946); conditions: IR1 reporter transcription, actives raise or lower the signal
Chain of Bile acid receptor (Homo sapiens) (Q96RI1 whole entry, looked up): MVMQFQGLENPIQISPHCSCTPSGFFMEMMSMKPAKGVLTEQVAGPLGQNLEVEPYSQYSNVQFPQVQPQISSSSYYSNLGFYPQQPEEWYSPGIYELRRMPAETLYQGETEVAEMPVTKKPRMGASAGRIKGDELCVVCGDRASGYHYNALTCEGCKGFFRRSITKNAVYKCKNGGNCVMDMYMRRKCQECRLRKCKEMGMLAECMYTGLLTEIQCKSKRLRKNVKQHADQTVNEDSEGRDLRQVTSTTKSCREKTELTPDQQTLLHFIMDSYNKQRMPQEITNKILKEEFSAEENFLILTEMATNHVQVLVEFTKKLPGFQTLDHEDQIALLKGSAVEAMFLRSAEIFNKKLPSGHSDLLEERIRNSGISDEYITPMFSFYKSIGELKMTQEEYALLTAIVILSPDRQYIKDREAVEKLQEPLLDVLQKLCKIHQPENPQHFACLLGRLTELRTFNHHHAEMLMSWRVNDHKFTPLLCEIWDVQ
Summary of the method: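 HepG2 cells transiently transfected with multiplexed cis-element reporter units read endogenous transcription factor activity. After 24 h compound exposure, reporter mRNA was quantified by RT-PCR, fluorescent labelling, HpaI digestion and capillary electrophoresis; bidirectional fitting versus DMSO baseline.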

[3] = ATG_GRE_CIS: Attagene CIS-FACTORIAL HepG2 Assay for human Glucocorticoid Response Elements (GRE) (AID 2282947); conditions: HepG2 GRE cis-reporter, Attagene multiplex mRNA; actives raise or lower the signal
Summary of the method: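 Reporter transcripts read by RT-PCR with capillary electrophoresis fluorescence after a 24 h chemical exposure of HepG2 cells transiently transfected with multiple cis-element reporter units. Gain or loss fitted against DMSO.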

[4] = ATG_ISRE_CIS: Attagene CIS-FACTORIAL HepG2 Assay for human Interferon Regulatory Factor 1 (IRF1) binding to an Interferon-Stimulated Response Element (ISRE) (AID 2282948); conditions: HepG2 ISRE cis-reporter (Attagene), mRNA transcription readout; actives raise or lower the signal
Summary of the method: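 Signal reflects induction or loss of ISRE-linked reporter mRNA in transiently transfected HepG2 cells after a 24 h treatment, detected by fluorescent RT-PCR fragments on capillary electrophoresis and normalised to DMSO.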

[5] = ATG_M_32_CIS: Attagene CIS-FACTORIAL HepG2 Assay for M32 Transcription Factor (Internal Marker) (AID 2282949); conditions: HepG2 Attagene cis-factorial M32 reporter, mRNA; actives raise or lower the signal;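 further: background control marker of the multiplexed CIS panel rather than a real target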
Summary of the method: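 HepG2 transfectants (cis-regulated reporter transcription units) dosed 24 h. Reporter mRNA by RT-PCR plus CE, analysed as gain or loss relative to DMSO.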

[6] = ATG_M_06_CIS: Attagene CIS-FACTORIAL HepG2 Assay for M06 Transcription Factor (Internal Marker) (AID 2282950); conditions: HepG2 Attagene CIS-FACTORIAL M06 internal marker reporter; actives raise or lower the signal
Summary of the method: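 Cells (HepG2, transiently carrying cis-driven reporter units) receive chemical for 24 h before RNA isolation. Reporter cDNA is PCR-amplified, FAM-labelled by primer extension, HpaI-digested and sized on a capillary analyser.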

[7] = molecular target: Hypoxia-inducible factor 1-alpha (Homo sapiens) (UniProt Q16665); assay: ATG_HIF1a_CIS: Attagene CIS-FACTORIAL HepG2 Assay for human Hypoxia Inducible Factor 1 (HIF1A) (AID 2282951); conditions: HepG2 Attagene cis-factorial HIF1a reporter transcription; actives raise or lower the signal
Chain of Hypoxia-inducible factor 1-alpha (Homo sapiens) (Q16665 whole entry, looked up): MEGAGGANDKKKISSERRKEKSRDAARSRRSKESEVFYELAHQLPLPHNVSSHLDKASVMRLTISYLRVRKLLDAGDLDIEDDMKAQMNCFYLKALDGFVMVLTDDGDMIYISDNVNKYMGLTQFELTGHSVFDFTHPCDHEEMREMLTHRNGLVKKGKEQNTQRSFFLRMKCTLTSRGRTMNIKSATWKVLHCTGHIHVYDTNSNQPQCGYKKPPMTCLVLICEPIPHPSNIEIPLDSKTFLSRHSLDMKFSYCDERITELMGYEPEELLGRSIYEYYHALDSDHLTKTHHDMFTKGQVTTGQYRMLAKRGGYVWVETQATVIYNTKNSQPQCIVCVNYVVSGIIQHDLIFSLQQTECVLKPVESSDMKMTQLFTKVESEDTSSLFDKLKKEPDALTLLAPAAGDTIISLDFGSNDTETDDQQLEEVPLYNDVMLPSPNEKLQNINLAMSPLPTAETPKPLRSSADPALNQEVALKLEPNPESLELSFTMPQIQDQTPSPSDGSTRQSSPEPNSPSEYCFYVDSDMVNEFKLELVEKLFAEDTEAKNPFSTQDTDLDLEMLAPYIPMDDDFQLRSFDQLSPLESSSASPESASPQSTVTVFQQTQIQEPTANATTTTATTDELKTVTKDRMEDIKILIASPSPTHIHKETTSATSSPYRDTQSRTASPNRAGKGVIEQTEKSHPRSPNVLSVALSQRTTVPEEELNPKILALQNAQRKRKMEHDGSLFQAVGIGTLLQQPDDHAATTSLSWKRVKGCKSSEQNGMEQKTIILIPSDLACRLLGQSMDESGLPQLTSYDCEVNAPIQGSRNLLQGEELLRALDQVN
Summary of the method: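 Endogenous-TF cis reporter readout, human HepG2 cells, 24 h incubation; mRNA detected via RT-PCR and capillary electrophoresis fluorescence; DMSO-normalised bidirectional fitting.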

[8] = molecular target: Heat shock factor protein 1 (Homo sapiens) (UniProt Q00613); assay: ATG_HSE_CIS: Attagene CIS-FACTORIAL HepG2 Assay for human Heat Shock Transcription Factor 1 (HSE) (AID 2282953); conditions: HepG2 HSE cis-reporter, Attagene RNA transcription; actives raise or lower the signal
Chain of Heat shock factor protein 1 (Homo sapiens) (Q00613 whole entry, looked up): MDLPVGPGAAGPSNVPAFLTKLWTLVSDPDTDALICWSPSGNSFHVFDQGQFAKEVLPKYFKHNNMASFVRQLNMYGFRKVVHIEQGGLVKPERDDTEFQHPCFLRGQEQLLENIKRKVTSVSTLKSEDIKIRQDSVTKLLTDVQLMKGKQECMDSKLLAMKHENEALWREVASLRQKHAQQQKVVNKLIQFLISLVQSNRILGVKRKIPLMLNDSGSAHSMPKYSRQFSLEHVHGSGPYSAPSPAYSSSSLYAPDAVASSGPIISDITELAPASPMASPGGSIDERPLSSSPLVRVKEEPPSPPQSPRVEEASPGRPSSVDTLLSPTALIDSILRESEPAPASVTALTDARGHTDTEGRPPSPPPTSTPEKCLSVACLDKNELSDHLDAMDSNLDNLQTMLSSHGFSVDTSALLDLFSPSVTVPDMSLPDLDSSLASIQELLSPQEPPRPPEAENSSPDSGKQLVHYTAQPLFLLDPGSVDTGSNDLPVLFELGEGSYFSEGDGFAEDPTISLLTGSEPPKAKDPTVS
Summary of the method: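 Liver-derived HepG2 cells carry transiently introduced multiple reporter units governed by cis promoters. Reporter RNA measured 24 h post-dose through reverse transcription, PCR amplification, fluorescent labelling and capillary electrophoresis, normalised to DMSO.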

[9] = ATG_MRE_CIS: Attagene CIS-FACTORIAL HepG2 Assay for human Metal Responsive Element (MRE) (AID 2282954); conditions: HepG2 MRE cis-reporter transcription, Attagene multiplex; actives raise or lower the signal
Summary of the method: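 Endogenous MRE-dependent transcription read as reporter mRNA in transiently transfected human HepG2 cells at 24 h. RNA reverse-transcribed, PCR-amplified, labelled and resolved by capillary electrophoresis; gain or loss relative to DMSO.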

[10] = ATG_PBREM_CIS: Attagene CIS-FACTORIAL HepG2 Assay for human Phenobarbital-responsive Enhancer Module (PBREM) (AID 2282955); conditions: HepG2 PBREM cis-reporter, Attagene multiplexed transcription; actives raise or lower the signal
Summary of the method: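 Readout: reporter mRNA, fluorescent RT-PCR fragments separated by capillary electrophoresis. System: HepG2 transiently transfected with cis-regulated reporter units. Exposure: 24 h. Analysis: bidirectional, DMSO baseline.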

[11] = molecular target: Paired box protein Pax-6 (Homo sapiens) (UniProt P26367); assay: ATG_Pax6_CIS: Attagene CIS-FACTORIAL HepG2 Assay for human Paired Box 6 (PAX6) (AID 2282956); conditions: HepG2 CIS-FACTORIAL PAX6 reporter transcription, RNA readout; actives raise or lower the signal
Chain of Paired box protein Pax-6 (Homo sapiens) (P26367 whole entry, looked up): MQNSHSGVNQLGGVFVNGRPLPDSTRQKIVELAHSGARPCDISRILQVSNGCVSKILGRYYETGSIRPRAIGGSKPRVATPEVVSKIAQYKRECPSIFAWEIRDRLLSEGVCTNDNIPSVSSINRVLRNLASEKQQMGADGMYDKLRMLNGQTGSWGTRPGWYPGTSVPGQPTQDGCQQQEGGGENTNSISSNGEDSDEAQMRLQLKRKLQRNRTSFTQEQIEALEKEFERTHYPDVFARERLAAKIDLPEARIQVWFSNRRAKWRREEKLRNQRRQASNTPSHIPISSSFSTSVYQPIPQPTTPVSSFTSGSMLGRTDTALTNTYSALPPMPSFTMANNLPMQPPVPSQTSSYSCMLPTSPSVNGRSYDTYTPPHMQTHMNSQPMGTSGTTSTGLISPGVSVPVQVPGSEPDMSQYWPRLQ
Summary of the method: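 Values derive from bidirectional curve fitting of reporter mRNA signal relative to DMSO. HepG2 cells bearing transfected cis-regulated MRTUs were exposed for 24 h; transcripts were read by RT-PCR and capillary electrophoresis.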

[12] = ATG_PXRE_CIS: Attagene CIS-FACTORIAL HepG2 Assay for human Pregnane X Receptor Element (PXRE) (AID 2282957); conditions: HepG2 Attagene CIS-FACTORIAL PXRE reporter, mRNA; actives raise or lower the signal
Summary of the method: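 Endogenous transcription factor activity in HepG2 was gauged through induction of reporter mRNA driven by a cis-regulating promoter element, sampled 24 h post-treatment. Activity was fitted in both directions against DMSO negative control.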

[13] = ATG_PPRE_CIS: Attagene CIS-FACTORIAL HepG2 Assay for human Peroxisome Proliferator-activated Response Element (PPRE) (AID 2282958); conditions: HepG2 PPRE cis-element reporter, Attagene transcription factor profiling; actives raise or lower the signal
Summary of the method: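 After human HepG2 hepatoma cells were transiently transfected with cis-promoter reporter constructs, they were exposed to test chemicals for 24 hours. Reporter RNA was then reverse-transcribed, PCR-amplified, FAM-labeled, HpaI-digested and quantified by capillary electrophoresis.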

[14] = ATG_Sox_CIS: Attagene CIS-FACTORIAL HepG2 Assay for human SRY-box transcription factor (SOX) (AID 2282960); conditions: HepG2 Attagene cis-factorial SOX reporter, mRNA; actives raise or lower the signal
Summary of the method: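 Using transiently transfected HepG2 cells, reporter transcription driven by cis elements was assessed 24 h after dosing. Signal was fluorescence of capillary-separated RT-PCR products, with DMSO defining baseline activity.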

[15] = molecular target: Transcription factor Sp1 (Homo sapiens) (UniProt P08047); assay: ATG_Sp1_CIS: Attagene CIS-FACTORIAL HepG2 Assay for human Specificity Protein 1 (Sp1) (AID 2282961); conditions: HepG2 Sp1 cis-reporter transcription, actives raise or lower the signal
Chain of Transcription factor Sp1 (Homo sapiens) (P08047 whole entry, looked up): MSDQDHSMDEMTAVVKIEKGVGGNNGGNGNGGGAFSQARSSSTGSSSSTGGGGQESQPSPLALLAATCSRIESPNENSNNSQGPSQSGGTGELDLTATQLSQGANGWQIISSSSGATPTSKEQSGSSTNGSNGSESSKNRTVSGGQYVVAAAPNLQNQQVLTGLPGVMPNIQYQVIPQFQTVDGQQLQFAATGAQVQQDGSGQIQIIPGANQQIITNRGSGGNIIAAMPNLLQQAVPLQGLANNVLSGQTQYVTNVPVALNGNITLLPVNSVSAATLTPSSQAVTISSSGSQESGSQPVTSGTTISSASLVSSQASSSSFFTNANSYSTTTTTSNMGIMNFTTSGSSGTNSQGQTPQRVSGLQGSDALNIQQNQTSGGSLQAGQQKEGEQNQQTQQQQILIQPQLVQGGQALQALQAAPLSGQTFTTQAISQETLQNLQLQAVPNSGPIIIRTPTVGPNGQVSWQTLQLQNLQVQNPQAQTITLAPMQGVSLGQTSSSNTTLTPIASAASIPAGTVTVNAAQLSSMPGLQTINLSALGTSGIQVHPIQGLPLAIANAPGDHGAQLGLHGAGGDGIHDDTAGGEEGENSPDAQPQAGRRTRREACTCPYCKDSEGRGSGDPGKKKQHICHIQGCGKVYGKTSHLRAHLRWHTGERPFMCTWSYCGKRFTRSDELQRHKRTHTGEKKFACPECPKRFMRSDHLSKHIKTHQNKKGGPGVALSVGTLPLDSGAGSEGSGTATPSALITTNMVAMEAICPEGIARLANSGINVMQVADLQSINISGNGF
Summary of the method: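 After transient transfection of HepG2 cells with cis-promoter reporter units and 24 h chemical treatment, reporter transcripts were quantified by RT-PCR and capillary electrophoresis fluorescence. Gain- and loss-of-signal fitted against DMSO.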

[16] = ATG_SREBP_CIS: Attagene CIS-FACTORIAL HepG2 Assay for human Sterol Regulatory Element Binding (SREBP) (AID 2282962); conditions: HepG2 Attagene cis-factorial SREBP reporter, mRNA; actives raise or lower the signal
Summary of the method: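 Values derive from bidirectional curve fitting with DMSO as baseline. The underlying measurement is reporter mRNA from cis-element-regulated units in transiently transfected HepG2, quantified by RT-PCR and capillary electrophoresis after 24 h exposure.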

[17] = molecular target: Signal transducer and activator of transcription 3 (Homo sapiens) (UniProt P40763); assay: ATG_STAT3_CIS: Attagene CIS-FACTORIAL HepG2 Assay for human Signal Transducer and Activator of Transcription 3 (STAT3) (AID 2282963); conditions: HepG2, Attagene cis-factorial STAT3 reporter transcription; actives raise or lower the signal
Chain of Signal transducer and activator of transcription 3 (Homo sapiens) (P40763 whole entry, looked up): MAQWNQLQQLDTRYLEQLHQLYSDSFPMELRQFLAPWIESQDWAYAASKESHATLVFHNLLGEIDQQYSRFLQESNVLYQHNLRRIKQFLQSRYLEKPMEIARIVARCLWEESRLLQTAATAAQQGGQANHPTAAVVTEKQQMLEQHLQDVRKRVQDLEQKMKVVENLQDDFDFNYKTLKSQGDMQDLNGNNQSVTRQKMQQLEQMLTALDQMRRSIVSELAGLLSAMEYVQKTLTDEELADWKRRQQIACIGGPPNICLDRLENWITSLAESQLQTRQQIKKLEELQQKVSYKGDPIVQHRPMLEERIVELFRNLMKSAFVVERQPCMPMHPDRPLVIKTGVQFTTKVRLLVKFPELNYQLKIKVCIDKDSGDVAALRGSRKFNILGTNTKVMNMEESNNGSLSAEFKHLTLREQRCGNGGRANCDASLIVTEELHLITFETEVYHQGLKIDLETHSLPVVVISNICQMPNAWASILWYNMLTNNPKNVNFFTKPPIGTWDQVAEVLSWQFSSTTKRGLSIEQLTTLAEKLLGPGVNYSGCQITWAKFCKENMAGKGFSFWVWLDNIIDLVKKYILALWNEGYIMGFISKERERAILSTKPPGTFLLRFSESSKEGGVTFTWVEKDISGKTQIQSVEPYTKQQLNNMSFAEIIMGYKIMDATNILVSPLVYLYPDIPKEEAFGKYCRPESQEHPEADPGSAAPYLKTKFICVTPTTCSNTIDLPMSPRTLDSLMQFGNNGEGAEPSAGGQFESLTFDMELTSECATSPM
Summary of the method: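 Readout is reporter transcript quantified by RT-PCR and capillary electrophoresis, with 6-FAM primer extension and HpaI digestion. Total RNA is taken 24 h after dosing transiently transfected HepG2 carrying cis-regulated reporter units. Bidirectional fit against DMSO.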

[18] = ATG_TA_CIS: Attagene CIS-FACTORIAL HepG2 Assay for human TA Basal Promoter (AID 2282964); conditions: HepG2 Attagene CIS-factorial TA basal promoter reporter; actives raise or lower the signal
Summary of the method: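 Background internal-marker endpoint from a 52-component HepG2 cis-reporter panel. Cells treated 24 h; reporter transcripts quantified via RT-PCR and CE fluorescence against DMSO baseline.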

[19] = ATG_RORE_CIS: Attagene CIS-FACTORIAL HepG2 Assay for human RAR-related Orphan Receptor Element (RORE) (AID 2282959); conditions: HepG2 Attagene cis-factorial RORE reporter, mRNA; actives raise or lower the signal
Summary of the method: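 Measured here: transcript induction of a cis-regulated reporter in HepG2 cells transiently transfected via FuGene 6. After 24 h, RNA was processed by RT-PCR and fluorescent capillary electrophoresis; DMSO defined baseline activity.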

[20] = molecular target: Hepatocyte nuclear factor 6 (Homo sapiens) (UniProt Q9UBC0); assay: ATG_HNF6_CIS: Attagene CIS-FACTORIAL HepG2 Assay for human Hepatocyte Nuclear Factor 6 (HNF6) (AID 2282952); conditions: HepG2 Attagene cis-factorial HNF6 reporter transcription; actives raise or lower the signal
Chain of Hepatocyte nuclear factor 6 (Homo sapiens) (Q9UBC0 whole entry, looked up): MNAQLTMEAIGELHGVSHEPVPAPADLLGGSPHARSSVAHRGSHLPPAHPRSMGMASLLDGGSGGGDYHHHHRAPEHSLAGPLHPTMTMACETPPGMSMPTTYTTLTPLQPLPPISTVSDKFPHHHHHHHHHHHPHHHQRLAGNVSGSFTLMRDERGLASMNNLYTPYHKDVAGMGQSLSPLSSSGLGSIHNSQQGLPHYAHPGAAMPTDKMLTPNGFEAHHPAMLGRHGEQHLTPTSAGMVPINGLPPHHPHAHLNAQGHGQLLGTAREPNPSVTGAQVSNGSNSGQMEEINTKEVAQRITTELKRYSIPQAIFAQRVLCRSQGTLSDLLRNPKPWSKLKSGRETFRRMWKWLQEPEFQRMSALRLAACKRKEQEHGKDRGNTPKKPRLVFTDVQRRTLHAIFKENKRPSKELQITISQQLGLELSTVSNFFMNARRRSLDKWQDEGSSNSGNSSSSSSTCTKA
Summary of the method: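 Endogenous transcription factor activity in human HepG2 liver cells was captured through cis-regulated reporter constructs. After 24 h treatment, reporter mRNA was measured by RT-PCR with capillary electrophoresis, and activity was fitted in both directions relative to DMSO.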

Measured: AC50

ClC(Cl)=C(c1ccc(Cl)cc1)c1ccccc1Cl
active: [2] 43.7 µM | [3] 124 µM | [8] 41.7 µM | [9] 100 µM | [11] 100 µM | [12] 2.77 µM | [13] 55.3 µM | [15] 27.3 µM | [16] 98.5 µM
inactive: [1] | [4] | [5] | [6] | [7] | [10] | [14] | [17] | [18]

c1ccc2c(c1)sc1ccccc12
not listed: [20]
inactive: all other assays above

CCOP(=O)(O)C(N)=O
active: [12] 47.9 µM
not listed: [10] | [19]
inactive: all other assays above

OCC1CO1 (stereo not given)
not listed: [10]
inactive: all other assays above

CC(=O)c1ccc(-c2ccccc2)cc1
active: [12] 27.2 µM
not listed: [20]
inactive: all other assays above

CCN(CC)C1CCCCC1
not listed: [20]
inactive: all other assays above

CCCCN(CC)C(=O)SCCC
active: [12] 25.9 µM
not listed: [20]
inactive: all other assays above

N#Cc1c(-c2ccc(Cl)cc2)[nH]c(C(F)(F)F)c1Br
active: [4] 1 µM | [8] 47.3 µM | [9] 0.956 µM | [10] 0.122 µM | [12] 2.6 µM | [19] 1 µM | [16] 0.274 µM
not listed: [20]
inactive: all other assays above
